Results taken from ChEMBL document CHEMBL3988442, “University of Dundee, Small-Polar-MMV Screening Library” (2021).
For some of these results: Potency and affinity values are given separately.

What was measured:
Set-up in all cases: scale not given: direction of the effect not stated beside the values
[1] = molecular target: Protein translocase subunit SecA (Escherichia coli (strain K12)) (UniProt P10408); test: Assay to Identify E. coli SecA ATPase Inhibitors; assay type: functional; conditions: 30 µM
[2] = molecular target: T1, Ubiquitin-activating enzyme e1, putative (Leishmania donovani (strain BPK282A1)) (UniProt E9BSI1); test: Leishmania donovani Ubiquitin Activating Enzyme (LdE1); assay type: functional; conditions: 30 µM
T1 sequence (whole entry): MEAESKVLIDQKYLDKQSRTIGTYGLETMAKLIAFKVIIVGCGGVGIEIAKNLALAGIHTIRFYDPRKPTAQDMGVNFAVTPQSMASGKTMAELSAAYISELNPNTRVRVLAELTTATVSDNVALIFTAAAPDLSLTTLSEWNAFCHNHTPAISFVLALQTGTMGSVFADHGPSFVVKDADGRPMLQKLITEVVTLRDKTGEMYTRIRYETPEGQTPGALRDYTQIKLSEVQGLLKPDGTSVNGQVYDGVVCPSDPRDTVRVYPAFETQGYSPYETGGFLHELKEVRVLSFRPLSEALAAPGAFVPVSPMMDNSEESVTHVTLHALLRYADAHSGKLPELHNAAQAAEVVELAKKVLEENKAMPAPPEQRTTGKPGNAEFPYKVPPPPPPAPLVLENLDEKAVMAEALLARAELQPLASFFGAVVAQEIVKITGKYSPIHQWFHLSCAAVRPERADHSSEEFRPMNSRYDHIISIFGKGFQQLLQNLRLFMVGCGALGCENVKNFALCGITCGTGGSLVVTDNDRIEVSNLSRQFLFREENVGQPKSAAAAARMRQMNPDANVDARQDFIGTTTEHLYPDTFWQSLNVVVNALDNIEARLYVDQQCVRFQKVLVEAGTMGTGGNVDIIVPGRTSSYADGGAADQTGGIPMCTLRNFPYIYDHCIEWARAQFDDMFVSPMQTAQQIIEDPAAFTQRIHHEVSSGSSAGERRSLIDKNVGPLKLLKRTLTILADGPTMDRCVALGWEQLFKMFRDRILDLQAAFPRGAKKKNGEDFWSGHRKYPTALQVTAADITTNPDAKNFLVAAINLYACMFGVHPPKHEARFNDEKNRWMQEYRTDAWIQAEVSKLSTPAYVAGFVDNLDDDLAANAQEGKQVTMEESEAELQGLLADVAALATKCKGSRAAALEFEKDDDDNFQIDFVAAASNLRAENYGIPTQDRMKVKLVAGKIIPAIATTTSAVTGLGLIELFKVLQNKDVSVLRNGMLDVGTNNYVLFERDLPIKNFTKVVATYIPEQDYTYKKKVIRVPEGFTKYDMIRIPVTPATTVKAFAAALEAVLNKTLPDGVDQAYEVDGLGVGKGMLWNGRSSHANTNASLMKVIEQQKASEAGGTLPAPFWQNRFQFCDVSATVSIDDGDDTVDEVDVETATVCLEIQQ

[3] = molecular target: AMP-activated protein kinase, AMPK (Homo sapiens) (UniProt P54646+O43741+P54619+Q9UGJ0+Q9Y478+Q13131+Q9UGI9); test: AMP-dependent Kinase enzyme assay. An in vitro enzyme assay that detects ADP turnover that is directly proportional to AMPK activity. This uses naive AMPK that is activated during the assay with MK-8722; assay type: functional; conditions: 30 µM
[4] = molecular target: Sialic acid-binding Ig-like lectin 9 (Homo sapiens) (UniProt Q9Y336); test: Hs-Siglec9 ALPHAscreen SOP 20170721; conditions: 10 µM
Trypanosoma cruzi = test: Trypanosoma cruzi phosphomannomutase and mannose-1-phosphate guanylyltransferase assay; assay type: functional; conditions: 10 µM
[5] = molecular target: T2, Arginase-2, mitochondrial (Homo sapiens) (UniProt P78540); test: in vitro enzyme assay to detect the production of urea directly proportional to the activity of Arginase II; assay type: functional; conditions: 33.3 µM; note: in the data most compounds retested in dose-response had high values
T2 sequence (whole entry): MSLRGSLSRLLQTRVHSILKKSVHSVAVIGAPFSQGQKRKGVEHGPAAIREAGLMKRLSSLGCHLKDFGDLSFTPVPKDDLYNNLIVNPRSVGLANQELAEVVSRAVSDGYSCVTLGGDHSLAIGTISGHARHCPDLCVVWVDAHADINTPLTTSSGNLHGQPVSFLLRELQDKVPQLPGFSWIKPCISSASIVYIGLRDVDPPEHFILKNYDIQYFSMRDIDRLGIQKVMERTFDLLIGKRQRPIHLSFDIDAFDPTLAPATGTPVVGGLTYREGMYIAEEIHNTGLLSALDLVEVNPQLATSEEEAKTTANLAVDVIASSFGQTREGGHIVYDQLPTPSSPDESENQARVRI

[6] = molecular target: T3, Proteasome subunit beta (Trypanosoma cruzi) (UniProt O96673); test: Trypanosoma cruzi proteasome chymotrypsin-like activity (TcProtChymo) assay.; note: in the data most compounds retested in dose-response had high values; assay type: functional; conditions: 9.37 µM
T3 sequence (whole entry): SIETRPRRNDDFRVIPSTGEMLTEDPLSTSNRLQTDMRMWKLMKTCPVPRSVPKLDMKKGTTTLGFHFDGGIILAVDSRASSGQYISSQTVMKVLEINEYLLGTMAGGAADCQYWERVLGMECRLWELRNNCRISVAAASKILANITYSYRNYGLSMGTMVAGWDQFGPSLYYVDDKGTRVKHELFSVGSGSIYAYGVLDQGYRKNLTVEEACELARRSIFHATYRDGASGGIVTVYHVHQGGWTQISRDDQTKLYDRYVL

Homo sapiens = organism: Homo sapiens; test: To identify inhibition of the IFN signalling (Jak-Stat) pathway via expression of an eGFP reporter gene under the control of an IFN-stimulated response element (ISRE) containing MxA promoter.; assay type: functional; conditions: 30 µM
[7] = molecular target: T4, Tyrosyl-tRNA synthetase, putative (Trypanosoma cruzi (strain CL Brener)) (UniProt Q4DSP6); test: Trypanosoma cruzi tyrosyl tRNA synthetase (TcYRS) _High Tyrosine SOP; assay type: functional; conditions: 30 µM; note: in the data most compounds retested in dose-response had high values
T4 sequence (whole entry): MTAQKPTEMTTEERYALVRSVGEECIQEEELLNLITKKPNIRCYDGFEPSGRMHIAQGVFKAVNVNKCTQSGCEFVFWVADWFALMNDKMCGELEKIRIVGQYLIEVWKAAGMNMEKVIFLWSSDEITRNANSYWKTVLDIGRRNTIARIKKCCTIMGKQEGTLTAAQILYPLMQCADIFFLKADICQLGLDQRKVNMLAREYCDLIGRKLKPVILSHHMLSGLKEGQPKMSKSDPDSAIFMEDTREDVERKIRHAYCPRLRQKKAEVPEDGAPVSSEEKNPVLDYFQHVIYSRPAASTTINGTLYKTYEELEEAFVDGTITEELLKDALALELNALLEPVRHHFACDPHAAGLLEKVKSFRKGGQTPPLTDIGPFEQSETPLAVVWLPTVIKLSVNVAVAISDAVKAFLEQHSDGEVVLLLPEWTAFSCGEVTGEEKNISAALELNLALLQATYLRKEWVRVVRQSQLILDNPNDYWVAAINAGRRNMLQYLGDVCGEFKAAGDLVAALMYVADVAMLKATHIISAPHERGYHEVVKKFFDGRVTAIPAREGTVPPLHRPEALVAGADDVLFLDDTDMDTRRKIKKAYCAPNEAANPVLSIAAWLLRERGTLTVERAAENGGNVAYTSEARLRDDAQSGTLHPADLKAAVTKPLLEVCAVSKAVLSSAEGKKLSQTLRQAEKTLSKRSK

[8] = molecular target: T4, Tyrosyl-tRNA synthetase, putative (Trypanosoma cruzi (strain CL Brener)); test: Trypanosoma cruzi tyrosyl tRNA synthetase (TcYRS) SOP; assay type: functional; conditions: 30 µM
[9] = molecular target: Chromo domain-containing protein 1 (Saccharomyces cerevisiae (strain ATCC 204508 / S288c) (Baker's yeast)) (UniProt P32657); test: ScCHD-1 Enzyme Inhibition Assay; assay type: functional; conditions: 30 µM; note: in the data most compounds retested in dose-response had high values
Chain of Chromo domain-containing protein 1 (Saccharomyces cerevisiae (strain ATCC 204508 / S288c) (Baker's yeast)) (P32657 whole entry, the tested form may be a part): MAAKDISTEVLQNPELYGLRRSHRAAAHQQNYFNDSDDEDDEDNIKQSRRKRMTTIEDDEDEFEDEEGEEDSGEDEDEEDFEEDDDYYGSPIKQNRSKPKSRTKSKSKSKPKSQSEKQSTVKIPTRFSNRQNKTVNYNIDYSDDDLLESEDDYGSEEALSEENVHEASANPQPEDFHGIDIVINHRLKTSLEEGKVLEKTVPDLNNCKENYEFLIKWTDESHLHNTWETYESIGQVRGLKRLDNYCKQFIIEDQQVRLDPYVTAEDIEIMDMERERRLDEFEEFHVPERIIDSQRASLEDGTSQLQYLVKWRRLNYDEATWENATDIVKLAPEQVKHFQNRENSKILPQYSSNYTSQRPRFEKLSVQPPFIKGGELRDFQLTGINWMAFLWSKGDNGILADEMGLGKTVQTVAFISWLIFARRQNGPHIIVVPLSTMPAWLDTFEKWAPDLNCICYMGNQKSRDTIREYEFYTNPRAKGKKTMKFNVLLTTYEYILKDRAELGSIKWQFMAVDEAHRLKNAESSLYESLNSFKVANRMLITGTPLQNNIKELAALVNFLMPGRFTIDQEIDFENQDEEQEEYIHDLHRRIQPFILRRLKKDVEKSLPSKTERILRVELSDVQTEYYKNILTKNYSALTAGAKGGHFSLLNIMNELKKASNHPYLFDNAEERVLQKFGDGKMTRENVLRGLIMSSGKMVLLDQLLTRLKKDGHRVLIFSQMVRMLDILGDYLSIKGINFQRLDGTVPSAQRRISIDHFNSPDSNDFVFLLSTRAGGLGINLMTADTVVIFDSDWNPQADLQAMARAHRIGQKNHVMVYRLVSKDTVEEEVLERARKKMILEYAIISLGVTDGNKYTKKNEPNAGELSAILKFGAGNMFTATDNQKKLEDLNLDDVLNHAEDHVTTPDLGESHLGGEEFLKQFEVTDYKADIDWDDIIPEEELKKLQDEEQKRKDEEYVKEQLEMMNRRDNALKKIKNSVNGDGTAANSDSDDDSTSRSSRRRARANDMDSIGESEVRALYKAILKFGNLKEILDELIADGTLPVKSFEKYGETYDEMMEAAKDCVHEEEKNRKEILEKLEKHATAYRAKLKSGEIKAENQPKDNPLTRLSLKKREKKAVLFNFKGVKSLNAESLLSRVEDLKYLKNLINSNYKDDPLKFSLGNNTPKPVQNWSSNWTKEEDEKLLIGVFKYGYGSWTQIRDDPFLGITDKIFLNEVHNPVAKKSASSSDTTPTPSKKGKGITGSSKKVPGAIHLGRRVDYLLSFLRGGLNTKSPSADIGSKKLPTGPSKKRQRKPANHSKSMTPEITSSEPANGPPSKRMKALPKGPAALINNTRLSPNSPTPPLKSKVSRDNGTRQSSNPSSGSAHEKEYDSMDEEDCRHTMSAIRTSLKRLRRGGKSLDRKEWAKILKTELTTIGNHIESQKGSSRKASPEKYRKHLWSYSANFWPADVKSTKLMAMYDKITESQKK

Chain of Protein translocase subunit SecA (Escherichia coli (strain K12)) (P10408 whole entry): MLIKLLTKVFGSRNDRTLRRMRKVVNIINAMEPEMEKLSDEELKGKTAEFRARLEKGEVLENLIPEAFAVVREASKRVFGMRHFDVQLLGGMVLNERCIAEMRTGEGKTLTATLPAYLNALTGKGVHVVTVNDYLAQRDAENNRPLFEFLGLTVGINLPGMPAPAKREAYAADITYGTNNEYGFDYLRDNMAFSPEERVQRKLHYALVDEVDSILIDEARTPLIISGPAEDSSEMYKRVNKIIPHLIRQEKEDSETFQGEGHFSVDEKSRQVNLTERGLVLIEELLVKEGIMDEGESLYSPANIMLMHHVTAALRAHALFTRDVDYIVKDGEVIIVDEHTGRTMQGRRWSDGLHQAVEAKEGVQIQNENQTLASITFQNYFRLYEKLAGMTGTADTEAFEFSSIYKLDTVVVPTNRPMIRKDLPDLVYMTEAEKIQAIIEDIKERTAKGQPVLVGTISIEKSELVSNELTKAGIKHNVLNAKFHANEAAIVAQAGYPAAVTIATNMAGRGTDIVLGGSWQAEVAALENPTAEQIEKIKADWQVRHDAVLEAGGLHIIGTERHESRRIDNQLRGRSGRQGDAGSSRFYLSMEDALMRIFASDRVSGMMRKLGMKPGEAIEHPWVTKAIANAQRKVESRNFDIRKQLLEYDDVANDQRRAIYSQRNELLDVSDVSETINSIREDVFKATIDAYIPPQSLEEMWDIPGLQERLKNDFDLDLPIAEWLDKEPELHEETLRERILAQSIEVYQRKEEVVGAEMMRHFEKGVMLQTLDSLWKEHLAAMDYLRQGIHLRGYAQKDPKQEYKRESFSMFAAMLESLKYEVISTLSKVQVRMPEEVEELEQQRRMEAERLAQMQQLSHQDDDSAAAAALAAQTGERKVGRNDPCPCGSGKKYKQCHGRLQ
Chain of Sialic acid-binding Ig-like lectin 9 (Homo sapiens) (Q9Y336 whole entry): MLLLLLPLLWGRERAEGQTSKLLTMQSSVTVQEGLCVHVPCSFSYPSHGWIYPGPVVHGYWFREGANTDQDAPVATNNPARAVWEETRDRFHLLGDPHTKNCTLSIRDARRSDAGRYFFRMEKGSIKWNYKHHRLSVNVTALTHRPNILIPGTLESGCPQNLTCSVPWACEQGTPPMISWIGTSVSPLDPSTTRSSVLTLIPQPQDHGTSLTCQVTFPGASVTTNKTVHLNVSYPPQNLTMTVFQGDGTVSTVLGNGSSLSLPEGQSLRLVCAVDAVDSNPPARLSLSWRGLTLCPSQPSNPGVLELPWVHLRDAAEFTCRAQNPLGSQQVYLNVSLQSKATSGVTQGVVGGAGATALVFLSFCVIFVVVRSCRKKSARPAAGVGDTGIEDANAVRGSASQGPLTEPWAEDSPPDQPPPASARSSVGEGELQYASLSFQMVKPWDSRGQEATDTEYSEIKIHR

Row | Structure (SMILES) | Percent Effect [1] | Percent Effect [2] | Percent Effect [3] | Percent Effect [4] | Percent Effect (Trypanosoma cruzi) | Percent Effect [5] | Percent Effect [6] | Percent Effect (Homo sapiens) | Percent Effect [7] | Percent Effect [8] | Percent Effect [9]
1 | COc1ccc(NC(C)=O)c(N2CCN(C(C)=O)CC2)n1 | -3.73% | -2.7% | -14.1% | -3.66% | -3.32% | 0% | 7.35% | -1.36% | 7.92% | 8.54% | 15.3%
2 | CCS(=O)(=O)N1CCC2(CC1)CC(Oc1ccccn1)CO2 (stereo not given) | -0.483% | 10.4% | 4.49% | -1.15% | -5.23% | 7.1% | 11% | 17.8% | 2.12% | 3.85% | -7.08%
3 | Cc1ccc(NC(=O)N2CCC(NC(=O)c3ccc(C)o3)CC2)cc1 | -4.11% | 15.6% | 3.14% | 4.46% | 2.45% | 0.632% | 6.39% | 8.38% | 8.57% | 23.5% | -10.9%
4 | CS(=O)(=O)c1ccccc1C(=O)NCC1Cc2ccccc2O1 (stereo not given) | -1.96% | 11% | -2.95% | 0.634% | -4.31% | 0.455% | 19% | 20.8% | 4.3% | 7.5% | -5.76%
5 | COCCOCc1cccc(NC(=O)N2CCCC2c2ccncc2)c1 (stereo not given) | -2.97% | 13% | -3.58% | 1.28% | -4.02% | 1.9% | 5.09% | 16.9% | 6.67% | 7.06% | -20.8%
6 | CC(C)c1nc(C(=O)N2CCCC(n3cncn3)C2)c[nH]1 (stereo not given) | -4.19% | 11.4% | 3.03% | 3.06% | -0.308% | 0.215% | 12.9% | 20.5% | 4.17% | 15.2% | -17%
7 | COc1cc(C(C)=O)ccc1OCC(=O)N(C)Cc1cnn(C)c1 | -4.48% | 21.1% | -7.57% | 7.64% | 4.76% | 1.44% | 6.18% | 6.99% | 6.4% | 25.9% | -10.6%
8 | CN(Cc1cnn(C)c1)C(=O)Cn1c(CS(C)(=O)=O)nc2ccccc21 | -1.5% | 10.5% | 3.77% | -0.257% | -3.6% | -8.28% | 11.2% | 9.18% | 5.32% | 10.4% | -3.69%
9 | Cn1c(C2CC2)nc2c1CCN(CC(=O)Nc1nncs1)C2 | -2.25% | -2.6% | 0.616% | 7.43% | -2.06% | -11.4% | 3.72% | -9.48% | 4.85% | 7.32% | -5.21%
10 | Cn1ncc2c1NC(=O)CC2c1ccccc1Cl (stereo not given) | -6.92% | 10.5% | 5.36% | 7.02% | 3.6% | -5.92% | 6.62% | 16.4% | 1.06% | 5.2% | -0.659%
11 | Cc1nn(CCn2ccnc2-c2cc3n(n2)CCCNC3)c(C)c1Cl | -4.62% | 21.3% | -6.15% | 20.4% | 5.75% | 6.25% | 16.9% | 21.8% | 7.1% | 23.5% | -7.41%
12 | Cc1nccc(N2CCC(=O)N(Cc3ccc(F)cc3)C(C(C)C)C2)n1 (stereo not given) | -2.94% | 1.39% | 1.69% | -1.4% | -1.07% | -0.883% | 4.56% | -6.54% | 0% | 2.56% | 1.68%
13 | O=C(NCCN1CCc2ccccc2C1)c1scnc1Cl | -2.6% | 13.2% | -2.29% | -8.63% | 6.26% | -3.24% | 18% | 6.79% | -6.4% | 23.5% | -6.08%
14 | CC(C)n1cc(C(=O)N2Cc3ccccc3OC3(CCOCC3)C2)cn1 | -4.16% | 9.46% | 5.88% | -5.24% | -8.1% | -9.05% | 14.5% | 28.1% | -3.23% | -1.3% | -13.3%
15 | CCOc1ncccc1NC(=O)N1CCN(c2cccc(C)c2C)CC1 | -0.972% | 10.8% | 2.83% | -3.7% | -10.1% | 5.36% | 4.49% | 15.3% | 3.96% | 13.4% | 1.36%
16 | Cc1noc(C)c1CN(C)C(=O)c1ccc(NC2CC2)nc1 | -1.87% | 15.8% | -5.49% | 6.74% | 1.59% | 2.88% | 5.84% | -7.41% | 9.36% | 18.5% | -4.25%
17 | Cn1cccc1C(=O)N1CCCN(CCCc2ccccc2)CC1 | 4.69% | -11% | -4.66% | 8.38% | -2.38% | -14.8% | 14.3% | 18.6% | 9.38% | 16.1% | -3.52%
18 | O=C(c1cc(COc2ccc3c(c2)OCO3)[nH]n1)N1CCOCC1 | -8.28% | -2.74% | 9.08% | -1.9% | -4.37% | 0.798% | 7.45% | 6.61% | -3.12% | -3.7% | -5.41%
19 | O=C(O)c1nnn(Cc2cccc(C(F)(F)F)c2)c1-c1cccnc1 | 2.36% | 6.67% | 10.2% | -2.89% | -4.13% | -10.4% | 8.5% | 4% | 7.41% | 12.8% | -7.79%
20 | Cc1cc2c(=O)n3c(nc2s1)CCN(Cc1ccncc1)CC3 | 2.21% | 4.05% | 13.8% | -10.1% | -4.94% | 5.8% | 4.21% | 19.7% | 3.23% | 9.09% | -10.3%
